# Measured values published in the supplement of paper PMC12494721.
# Structures can show the parent of a compound that is named as a salt.
# Key:
# Details in all cases: incubation time: 27 h, anaerobic, 37 °C;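 for the amine columns active = adjusted P below 0.05 in both replicates with a change the same way and a mean fold change under 0.8 or over 1.25; inactive = the rest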
# [1] = system: Clostridium sporogenes DSM 1664; assay: growth (OD595) fold change vs plate DMSO controls (fold change (ratio)); higher = more growth
# In short: (§1)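 Growth is expressed as the fold change relative to the median of the DMSO control wells on each plate. Cultures in mGAM were grown anaerobically in 96-well plates for 27 h at 37 °C, shaken, and read at 595 nm. Readings were blank-subtracted, corrected for compound background with 20 µM compound solutions in water, and converted to OD with a calibration factor of 5. Fold changes above 1.5 were set to NA, and each value is the mean of 2 biological replicates.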
# Escherichia coli IAI1 [2] = assay: as above
# In short: as §1
# [3] = system: Klebsiella aerogenes DSM 30053; assay: as above
# In short: as §1
# [4] = system: Ruminococcus gnavus DSM 108212; assay: as above
# In short: as §1
# [5] = system: Klebsiella aerogenes DSM 30053; assay: fold change of Histamine concentration vs plate DMSO controls (fold change (ratio)); higher = more amine produced, active = hit call of the paper (significant change in both replicates, either direction)
# In short: (§2)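 Amine values are fold changes relative to DMSO-only wells on the same plate. They derive from 27 h, 37 °C anaerobic mGAM cultures of four gut bacterial strains in 80 µL wells, dosed at 20 µM final, or 50 µM final for sweeteners. Extraction of the whole culture, LC–triple-quadrupole MS in dynamic MRM mode, external calibration curves and within-batch drift correction were used, with 2 biological replicates averaged.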
# [6] = system: Clostridium sporogenes DSM 1664; assay: fold change of Tryptamine concentration vs plate DMSO controls (fold change (ratio)); higher = more amine produced, active = hit call of the paper (significant change in both replicates, either direction)
# In short: as §2
# [7] = system: Ruminococcus gnavus DSM 108212; assay: as above
# In short: as §2
# Escherichia coli IAI1 [8] = assay: fold change of Putrescine concentration vs plate DMSO controls (fold change (ratio)); higher = more amine produced, active = hit call of the paper (significant change in both replicates, either direction)
# In short: as §2
# [9] = system: Klebsiella aerogenes DSM 30053; assay: as above
# In short: as §2
# Escherichia coli IAI1 [10] = assay: fold change of Cadaverine concentration vs plate DMSO controls (fold change (ratio)); higher = more amine produced, active = hit call of the paper (significant change in both replicates, either direction)
# In short: as §2
# [11] = system: Klebsiella aerogenes DSM 30053; assay: as above
# In short: as §2
# [12] = system: Ruminococcus gnavus DSM 108212; assay: fold change of 2-Phenylethylamine concentration vs plate DMSO controls (fold change (ratio)); higher = more amine produced, active = hit call of the paper (significant change in both replicates, either direction)
# In short: as §2
Compound,growth [1],growth (Escherichia coli IAI1 [2]),growth [3],growth [4],fold change of Histamine concentration [5],fold change of Tryptamine concentration [6],fold change of Tryptamine concentration [7],fold change of Putrescine concentration (Escherichia coli IAI1 [8]),fold change of Putrescine concentration [9],fold change of Cadaverine concentration (Escherichia coli IAI1 [10]),fold change of Cadaverine concentration [11],fold change of 2-Phenylethylamine concentration [12]
CN(CCOc1ccc(CC2SC(=O)NC2=O)cc1)c1ccccn1 (stereo not drawn) [Rosiglitazone hydrochloride] (20 µM),1.05,1.15,0.983,1.05,0.998 (inactive),1.06 (inactive),1.08 (inactive),1.17 (inactive),0.993 (inactive),0.926 (inactive),1.03 (inactive),1.12 (inactive)
CC(=O)[C@@]1(O)CC[C@H]2[C@@H]3C[C@H](C)C4=CC(=O)C=C[C@]4(C)[C@@]3(F)[C@@H](O)C[C@@]21C [Fluorometholone] (20 µM),1.02,0.986,1.01,1.14,1.05 (inactive),1.05 (inactive),1.08 (inactive),0.992 (inactive),0.968 (inactive),0.957 (inactive),0.983 (inactive),1.14 (inactive)
CN[C@@H]1[C@H](O)[C@H](NC)[C@H]2O[C@@]3(O)C(=O)C[C@@H](C)O[C@H]3O[C@@H]2[C@H]1O [Spectinomycin dihydrochloride] (20 µM),1.04,0.864,0.93,0.692,0.762 (inactive),0.992 (inactive),0.991 (inactive),0.796 (inactive),1.08 (inactive),0.95 (inactive),1.02 (inactive),0.991 (inactive)
COC(=O)Nc1nc2cc(Sc3ccccc3)ccc2[nH]1 [Fenbendazole] (20 µM),1,1.08,0.98,1.09,1.07 (inactive),0.986 (inactive),1 (inactive),1.05 (inactive),1.03 (inactive),0.967 (inactive),0.991 (inactive),1.02 (inactive)
CCOC(=O)[C@H](CCc1ccccc1)N[C@@H](C)C(=O)N1[C@H](C(=O)O)C[C@H]2CCCC[C@@H]21 [Trandolapril] (20 µM),0.941,1.05,1.02,1.01,0.994 (inactive),0.989 (inactive),1.02 (inactive),1.08 (inactive),1 (inactive),0.978 (inactive),0.991 (inactive),1.02 (inactive)
CC[C@H](C)C(=O)O[C@H]1C[C@H](O)C=C2C=C[C@H](C)[C@H](CC[C@@H](O)C[C@@H](O)CC(=O)O)[C@H]21 [Pravastatin] (20 µM),0.87,1.09,0.973,1.15,1.1 (inactive),1.12 (inactive),1.08 (inactive),1.11 (inactive),0.975 (inactive),0.904 (inactive),1.01 (inactive),1.1 (inactive)
CC(=O)[C@@]12O[C@](C)(c3ccccc3)O[C@@H]1C[C@H]1[C@@H]3CCC4=CC(=O)CC[C@]4(C)[C@H]3CC[C@@]12C [Algestone acetophenide] (20 µM),1.03,1.22,0.998,1.13,1.03 (inactive),0.919 (inactive),1.08 (inactive),1.3 (inactive),1.01 (inactive),0.955 (inactive),1 (inactive),1.1 (inactive)
COCCOC(=O)C1=C(C)NC(C)=C(C(=O)OC(C)C)C1c1cccc([N+](=O)[O-])c1 (stereo not drawn) [Nimodipine] (20 µM),0.946,0.814,1.03,0.991,0.947 (inactive),0.965 (inactive),0.909 (inactive),0.889 (inactive),0.99 (inactive),1.09 (inactive),1.01 (inactive),0.903 (inactive)
CCCCOC(=O)c1ccc(N)cc1 [Butamben] (20 µM),1.36,1,1.01,0.962,1 (inactive),1.04 (inactive),0.94 (inactive),0.935 (inactive),0.988 (inactive),1.01 (inactive),0.999 (inactive),0.915 (inactive)
OCc1cc(C(O)CNCCCCCCOCCCCc2ccccc2)ccc1O (stereo not drawn) [Salmeterol] (20 µM),1.17,1.02,1,0.975,1.04 (inactive),1.04 (inactive),0.936 (inactive),1.07 (inactive),0.975 (inactive),1.02 (inactive),0.986 (inactive),0.981 (inactive)
COc1cc(NS(=O)(=O)c2ccc(N)cc2)nc(OC)n1 [Sulfadimethoxine] (20 µM),0.79,0.992,1.1,1.01,0.891 (inactive),1.05 (inactive),1.29 (active),0.887 (inactive),0.946 (inactive),0.888 (inactive),1.03 (inactive),1.53 (active)
CNCCC(Oc1ccc(C(F)(F)F)cc1)c1ccccc1 (stereo not drawn) [Fluoxetine hydrochloride] (20 µM),1.18,1.02,1.03,1.2,0.972 (inactive),0.945 (inactive),0.882 (inactive),0.927 (inactive),0.993 (inactive),1.19 (inactive),0.995 (inactive),0.907 (inactive)
CN1CCN(C2Cc3ccccc3Sc3ccc(Cl)cc32)CC1 (stereo not drawn) [Octoclothepin maleate salt] (20 µM),0.962,0.98,0.941,0.931,1.01 (inactive),1.05 (inactive),0.848 (inactive),1.06 (inactive),1 (inactive),1.1 (inactive),0.99 (inactive),0.992 (inactive)
Cc1c(C)c2c(c(C)c1O)CCC(C)(C(=O)O)O2 (stereo not drawn) [Trolox] (20 µM),0.897,0.987,0.962,0.896,1.13 (inactive),0.995 (inactive),1.02 (inactive),0.926 (inactive),1.04 (inactive),0.986 (inactive),0.984 (inactive),1.03 (inactive)
CC(C)=CCOc1ccc(/C=C/C(=O)c2ccc(OCC=C(C)C)cc2OCC(=O)O)cc1 [Sofalcone] (20 µM),0.713,0.964,0.98,0.927,1 (inactive),0.425 (active),0.669 (active),1.01 (inactive),1 (inactive),1.03 (inactive),0.992 (inactive),0.689 (inactive)
Cc1cc(=O)oc2cc(O)ccc12 [Hymecromone] (20 µM),1.23,1.04,0.98,1.02,1.04 (inactive),1.06 (inactive),0.953 (inactive),1 (inactive),1.01 (inactive),0.999 (inactive),0.994 (inactive),0.95 (inactive)
CCCOc1ccccc1-c1nc2[nH]nnc2c(=O)[nH]1 [Zaprinast] (20 µM),1.03,0.972,1,1.2,0.988 (inactive),1.01 (inactive),1.01 (inactive),0.969 (inactive),1 (inactive),0.974 (inactive),1 (inactive),1.06 (inactive)
O=C1OCCN1/N=C/c1ccc([N+](=O)[O-])o1 [Furazolidone] (20 µM),0.395,1.04,0.855,1.22,0.991 (inactive),0.402 (inactive),0.973 (inactive),0.81 (inactive),0.937 (inactive),1.75 (active),1 (inactive),1.11 (inactive)
O=c1[nH]c(=O)n(C2CCCO2)cc1F (stereo not drawn) [Tegafur] (20 µM),1.08,0.975,1.01,0.933,0.969 (inactive),1.01 (inactive),1.06 (inactive),1.25 (inactive),1 (inactive),0.967 (inactive),1.01 (inactive),1.03 (inactive)
CC(NCCC(c1ccccc1)c1ccccc1)c1ccccc1 (stereo not drawn) [Fendiline hydrochloride] (20 µM),0.961,0.952,0.98,1.09,1.06 (inactive),0.941 (inactive),0.888 (inactive),1.18 (inactive),1.03 (inactive),0.196 (active),0.998 (inactive),0.98 (inactive)
CC(=O)Oc1ccccc1C(=O)Nc1ncc([N+](=O)[O-])s1 [Nitazoxanide] (20 µM),0.00234,0.925,0.915,0.11,0.982 (inactive),0.0219 (active),0.045 (active),1.02 (inactive),0.982 (inactive),1.25 (inactive),1.01 (inactive),0.0405 (active)
CCOC(=O)C1=C(C)NC(C)=C(C(=O)OC)C1c1cccc([N+](=O)[O-])c1 (stereo not drawn) [Nitrendipine] (20 µM),1.04,1.01,1.02,1.06,1.08 (inactive),0.947 (inactive),0.911 (inactive),1.09 (inactive),0.993 (inactive),1.01 (inactive),1.01 (inactive),0.913 (inactive)
CC(N/C(=N\C#N)Nc1ccncc1)C(C)(C)C (stereo not drawn) [Pinacidil monohydrate] (20 µM),0.925,1,0.98,1.13,1.08 (inactive),0.982 (inactive),1.09 (inactive),1 (inactive),1 (inactive),1.04 (inactive),0.981 (inactive),1.1 (inactive)
CCCCN(CCCC)CCC(O)c1cc2c(Cl)cc(Cl)cc2c2cc(C(F)(F)F)ccc12 (stereo not drawn) [Halofantrine hydrochloride] (20 µM),1.1,1.23,1.03,1.16,0.895 (inactive),1.01 (inactive),0.756 (active),1.17 (inactive),0.964 (inactive),0.955 (inactive),1.01 (inactive),0.92 (inactive)
